According to PubChem BioAssay (Tox21):
Several values for one entry are separate records, joined by “and”; a condition that tells them apart may be missing. Equal values may be shown once. Results filed as inconclusive are left out. Entries that show only a call come without a potency. A structure can be active in one record and inactive in another. Activity calls are given as the source filed them. Unless noted, calls follow the shape of the dose curve; as a rule, active = well fitted curve in the direction sought with a large enough effect in the repeat runs; inconclusive = weak or mixed curves; inactive = no such curve, though single readings can be large; an effect the other way counts as inactive or inconclusive.

How the values were obtained:
[1] = qHTS assay to identify small molecule agonists of the androgen receptor (AR) signaling pathway in the presence of an antagonist - cell viability counter screen (AID 1259379); also: nearly all actives have a fitted effect of over 25% in size; also: potency is read from the fitted curve at half-maximal effect
Outline: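 Cells: MDA-kb2 (MMTV-luc, AR and GR elements), 3,000/well, 5 hr settle. Added: nilutamide 3.0uM final, then compounds (15 conc.). Incubation: 16 hr, 37C, no CO2. Read-out: CellTiter-Fluor, 1 hr, fluorescence.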

[2] = qHTS assay to identify small molecule agonists of the estrogen receptor beta (ER-beta) signaling pathway - cell viability counter screen (AID 1259380); also: nearly all actives have a fitted effect of over 30% in size; also: potency is read from the fitted curve at half-maximal effect
Outline: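 HEK293T ER-beta-UAS-bla; 2% CS-FBS; 6 hr pre-plate, 16 hr cpd at 37C/5% CO2; LiveBLAzer read first, then CellTiter-Glo 30 min RT, luminescence.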

[3] = qHTS assay to identify small molecule antagonists of the estrogen receptor beta (ER-beta) signaling pathway - cell viability counter screen (AID 1259382); also: nearly all actives have a fitted effect of over 55% in size; also: potency is read from the fitted curve at half-maximal effect
Outline: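 Cells: ER-beta-UAS-bla HEK293T, 2,000/well, 2% CS-FBS, 6 hr settle. Cpd + E2 (1nM final), 16 hr, 37C/5% CO2. Bla FRET substrate 2 hr RT, then CellTiter-Glo 30 min RT, luminescence.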

[4] = qHTS assay to identify small molecule agonists or antagonists of the thyroid stimulating hormone receptor (TSHR) signaling pathway - wild type cell line counter screen (AID 1259384; calls by dose curve)
Outline: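 Wild-type HEK293 cells were plated 18 h at 37 C/5% CO2, pin-dosed with compound plus Ro20-1724 medium, held 30 min at room temperature, then given cAMP-d2 and anti-cAMP-cryptate; fluorescence was read after 1 h. Fifteen concentrations, triplicate.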

[5] = biological target: Thyrotropin receptor (Homo sapiens) (UniProt P16473); test: qHTS assay to identify small molecule antagonists of the thyroid stimulating hormone receptor (TSHR) signaling pathway (AID 1259385; calls by dose curve; also: nearly all actives have a fitted effect of over 20% in size; also: potency is read from the fitted curve at half-maximal effect)
Chain of Thyrotropin receptor (Homo sapiens) (P16473 whole entry, looked up): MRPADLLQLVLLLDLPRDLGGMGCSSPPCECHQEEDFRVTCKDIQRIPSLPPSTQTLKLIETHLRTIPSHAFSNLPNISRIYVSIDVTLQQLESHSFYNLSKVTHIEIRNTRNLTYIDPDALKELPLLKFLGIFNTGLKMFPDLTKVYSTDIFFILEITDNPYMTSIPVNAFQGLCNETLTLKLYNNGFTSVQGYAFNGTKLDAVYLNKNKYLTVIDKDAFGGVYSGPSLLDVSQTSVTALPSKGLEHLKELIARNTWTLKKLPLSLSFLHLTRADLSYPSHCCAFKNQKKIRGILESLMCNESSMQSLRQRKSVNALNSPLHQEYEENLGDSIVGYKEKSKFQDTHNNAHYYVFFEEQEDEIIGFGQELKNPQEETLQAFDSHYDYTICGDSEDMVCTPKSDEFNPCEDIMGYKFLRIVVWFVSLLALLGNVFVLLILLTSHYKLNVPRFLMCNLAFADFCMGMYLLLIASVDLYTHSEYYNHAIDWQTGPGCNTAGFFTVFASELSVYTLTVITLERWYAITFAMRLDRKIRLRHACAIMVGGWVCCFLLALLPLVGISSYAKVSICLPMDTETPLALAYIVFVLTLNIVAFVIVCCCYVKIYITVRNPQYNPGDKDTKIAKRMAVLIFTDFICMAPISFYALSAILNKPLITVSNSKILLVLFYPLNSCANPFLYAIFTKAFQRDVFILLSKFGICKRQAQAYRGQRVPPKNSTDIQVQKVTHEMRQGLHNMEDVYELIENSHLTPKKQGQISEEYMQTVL
Outline: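 TSHR-HEK293 cells were plated and held 18 h at 37C/5% CO2, then given compound plus Ro20-1724 and stimulated with TSH at 1.5 ng/mL final. After 30 min at room temperature, cAMP was detected with cAMP-d2/anti-cAMP-cryptate (1 h) by fluorescence.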

[6] = qHTS assay to identify small molecule agonists of the estrogen receptor alpha (ER-alpha) signaling pathway in the presence of an antagonist - cell viability counter screen (AID 1259386);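 also: cells exposed to compounds for 22 h at 37 °C before the viability read; nearly all actives have a fitted effect of over 30% in size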; also: potency is read from the fitted curve at half-maximal effect
Outline: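 VM7Luc4E2, stripped-serum pre-culture 5 d; 24hr plating; +ICI-182,780 10.0nM final; cpds 15 conc, 22hr, 37C/5% CO2; CellTiter-Fluor added at 21hr, fluorescence 1hr later.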

[7] = biological target: Progesterone receptor (Homo sapiens) (UniProt P06401); test: qHTS assay to identify small molecule agonists of the progesterone receptor (PR) signaling pathway (AID 1346784; calls by dose curve; also: nearly all actives have a fitted effect of over 30% in size)
Chain of Progesterone receptor (Homo sapiens) (P06401 whole entry, looked up): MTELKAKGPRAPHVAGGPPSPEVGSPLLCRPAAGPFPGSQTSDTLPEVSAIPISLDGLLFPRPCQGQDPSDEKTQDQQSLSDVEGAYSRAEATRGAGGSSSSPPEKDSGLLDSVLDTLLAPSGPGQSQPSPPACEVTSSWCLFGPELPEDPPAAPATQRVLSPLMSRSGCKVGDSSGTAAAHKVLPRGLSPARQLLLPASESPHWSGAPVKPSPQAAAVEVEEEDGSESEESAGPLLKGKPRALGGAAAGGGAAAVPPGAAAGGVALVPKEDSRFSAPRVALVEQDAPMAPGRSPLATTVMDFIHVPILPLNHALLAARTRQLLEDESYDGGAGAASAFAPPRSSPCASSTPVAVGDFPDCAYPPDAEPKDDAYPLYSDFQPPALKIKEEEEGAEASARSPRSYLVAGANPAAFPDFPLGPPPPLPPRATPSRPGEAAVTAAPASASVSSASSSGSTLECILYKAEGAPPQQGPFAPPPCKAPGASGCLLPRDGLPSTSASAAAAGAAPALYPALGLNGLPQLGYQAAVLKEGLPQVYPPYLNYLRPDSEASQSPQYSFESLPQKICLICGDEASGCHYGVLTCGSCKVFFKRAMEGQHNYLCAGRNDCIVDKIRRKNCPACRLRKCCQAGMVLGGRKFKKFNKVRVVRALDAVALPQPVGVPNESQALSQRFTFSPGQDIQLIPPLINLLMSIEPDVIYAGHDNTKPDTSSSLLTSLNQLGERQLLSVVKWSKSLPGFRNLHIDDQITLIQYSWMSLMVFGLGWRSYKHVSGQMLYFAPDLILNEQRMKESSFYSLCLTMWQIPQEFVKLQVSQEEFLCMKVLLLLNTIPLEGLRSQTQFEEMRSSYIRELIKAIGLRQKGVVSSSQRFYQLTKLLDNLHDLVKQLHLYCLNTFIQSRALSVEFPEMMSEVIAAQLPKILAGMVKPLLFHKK
Outline: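 PR-UAS-bla HEK 293T cells (beta-lactamase reporter under UAS) in 2% charcoal-stripped FBS, dosed with 23 nL compound after 6 hr, incubated 16hr at 37C. LiveBLAzer B/G FRET substrate added, fluorescence read after 2 hours.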

[8] = biological target: Progesterone receptor (Homo sapiens) (UniProt P06401); test: qHTS assay to identify small molecule antagonists of the progesterone receptor (PR) signaling pathway (AID 1346795; active = well fitted inhibition curve with a large enough effect in the signal ratio in the repeat runs, not every such curve was filed as active; the % refers to the signal ratio; also: potency is read from the fitted curve at half-maximal effect)
Outline: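 PR-UAS-bla HEK293T cells with beta-lactamase reporter under UAS control, in 2% charcoal-stripped FBS, treated with compounds plus 1 nM promegestone (R5020, final) for 16 hr at 37C. Read-out: FRET beta-lactamase substrate fluorescence after 2 hr at room temperature.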

[9] = qHTS assay to identify small molecule antagonists of the progesterone receptor (PR) signaling pathway - cell viability counter screen (AID 1346798); also: nearly all actives have a fitted effect of over 50% in size; also: potency is read from the fitted curve at half-maximal effect
Outline: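 PR-UAS-bla HEK293T cells, 3,000/well in 2% charcoal-stripped FBS medium, dosed with compounds plus R5020 agonist and incubated 16 h at 37C. Viability then measured in the same wells by CellTiter-Glo luminescence after 30 min at RT.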

[10] = qHTS assay to identify small molecule agonists of the progesterone receptor (PR) signaling pathway - cell viability counter screen (AID 1346799; calls by dose curve; also: nearly all actives have a fitted effect of over 45% in size; also: potency is read from the fitted curve at half-maximal effect)
Outline: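 Counter screen in the PR-UAS-bla HEK293T wells (2% charcoal-stripped FBS, 16 h compound exposure at 37 C) after the bla read. CellTiter-Glo added, 30 min at room temperature, luminescence read as cell viability.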

[11] = qHTS assay to identify small molecule antagonists of the TGF-beta/Smad signaling pathway - cell viability counter screen (AID 1346824); also: nearly all actives have a fitted effect of over 50% in size
Outline: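 SBE-bla HEK 293T cells were plated overnight at 37 C, then given compounds in DMSO plus TGF-beta1 (added as 0.25 ng/mL solution) for 5 hr. After the bla read, CellTiter-Glo was added to the same wells and luminescence read after 30 min at room temperature.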

[12] = qHTS assay to identify small molecule agonists of the TGF-beta/Smad signaling pathway (AID 1346859; active = well fitted activation curve with a large enough effect in the signal ratio in the repeat runs, not every such curve was filed as active; the % refers to the signal ratio; also: series mostly up to about 77 µM)
Outline: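 SBE-bla HEK293T cells plated overnight, then compound exposure for 5 h at 37 C. Beta-lactamase reporter read with LiveBLAzer B/G FRET substrate after 2 h at room temperature, fluorescence at 405 nm excitation, 460/530 nm emission.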

[13] = biological target: Thyrotropin-releasing hormone receptor (Homo sapiens) (UniProt P34981); test: qHTS assay to identify small molecule antagonists of the thyrotropin-releasing hormone receptor (TRHR) signaling pathway (AID 1346877; active = well fitted inhibition curve with a large enough effect in the repeat runs, not every such curve was filed as active; also: potency is read from the fitted curve at half-maximal effect)
Chain of Thyrotropin-releasing hormone receptor (Homo sapiens) (P34981 whole entry, looked up): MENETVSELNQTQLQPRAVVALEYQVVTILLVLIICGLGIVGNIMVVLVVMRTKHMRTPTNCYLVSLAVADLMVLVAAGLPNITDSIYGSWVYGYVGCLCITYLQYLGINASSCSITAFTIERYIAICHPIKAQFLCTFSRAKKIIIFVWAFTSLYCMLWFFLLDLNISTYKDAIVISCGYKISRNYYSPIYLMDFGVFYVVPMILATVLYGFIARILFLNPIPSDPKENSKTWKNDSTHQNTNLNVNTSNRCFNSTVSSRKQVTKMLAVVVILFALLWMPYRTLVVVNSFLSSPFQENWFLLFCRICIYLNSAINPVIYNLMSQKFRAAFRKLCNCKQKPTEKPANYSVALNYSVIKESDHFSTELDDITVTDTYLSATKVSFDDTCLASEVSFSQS
Outline: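 Intracellular calcium fluorescence, read kinetically every second over 3 min, reports TRH-evoked signalling in HEK293 cells carrying TRHR. Test compounds were added 5 min ahead of a 1 nM TRH challenge.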

[14] = biological target: Thyrotropin-releasing hormone receptor (Homo sapiens) (UniProt P34981); test: qHTS assay to identify small molecule agonists of the thyrotropin-releasing hormone receptor (TRHR) signaling pathway (AID 1346891; calls by dose curve; also: potency is read from the fitted curve at half-maximal effect; as to activation: series mostly up to about 58 µM)
Outline: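 HEK293 cells expressing TRHR plated 18 h at 37 C/5% CO2, calcium dye-loaded 2 h at 37 C, then compound added (agonist mode); kinetic calcium fluorescence read 3 min at 1 s intervals; 15 concentrations in triplicate.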

[15] = Human pregnane X receptor (PXR) small molecule agonists, qHTS cell viability counter screen (AID 1346977); also: nearly all actives have a fitted effect of over 50% in size; also: potency is read from the fitted curve at half-maximal effect
Outline: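 PXR-Luc HepG2 cells (2,000/well, 5% charcoal-stripped FBS) preincubated 5 hr, then exposed to compounds 24 hr at 37 C. Viability read in the same wells by CellTiter-Fluor fluorescence, reagent added at 23 hr, 1 hr incubation.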

[16] = qHTS assay to identify small molecule agonists of the TGF-beta/Smad signaling pathway - cell viability counter screen (AID 1346829); also: top concentration of the series differs between compounds; nearly all actives have a fitted effect of over 45% in size
Outline: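 Tox21 qHTS format: SBE-bla HEK 293T cells treated with DMSO-dissolved compounds for 5 hr; CellTiter-Glo luminescence after 30 min at room temperature.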

[17] = biological target: Estrogen receptor (Homo sapiens) (UniProt P03372); test: qHTS assay to identify small molecule agonists of the estrogen receptor alpha (ER-alpha) signaling pathway in the presence of an antagonist (AID 1259383; calls by dose curve; also: top concentration of the series differs between compounds; nearly all actives have a fitted effect of over 15% in size)
Chain of Estrogen receptor (Homo sapiens) (P03372 whole entry, looked up): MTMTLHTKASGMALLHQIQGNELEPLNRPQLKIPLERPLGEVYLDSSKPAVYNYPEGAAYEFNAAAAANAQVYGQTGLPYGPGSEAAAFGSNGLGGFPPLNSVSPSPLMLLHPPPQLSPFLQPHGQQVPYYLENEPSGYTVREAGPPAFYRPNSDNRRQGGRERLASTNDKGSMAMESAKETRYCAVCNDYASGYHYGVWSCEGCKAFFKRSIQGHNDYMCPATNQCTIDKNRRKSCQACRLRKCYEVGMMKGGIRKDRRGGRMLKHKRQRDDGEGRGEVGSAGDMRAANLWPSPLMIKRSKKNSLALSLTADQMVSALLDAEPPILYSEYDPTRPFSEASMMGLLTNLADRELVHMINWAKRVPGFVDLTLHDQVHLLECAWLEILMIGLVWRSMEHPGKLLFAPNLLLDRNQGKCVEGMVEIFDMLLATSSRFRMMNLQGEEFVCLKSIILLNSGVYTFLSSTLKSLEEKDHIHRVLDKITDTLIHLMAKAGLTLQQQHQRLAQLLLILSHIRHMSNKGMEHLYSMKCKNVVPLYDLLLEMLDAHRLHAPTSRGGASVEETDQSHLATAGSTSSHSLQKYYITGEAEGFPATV
Outline: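 VM7Luc4E2, endog. ER-alpha + 4×ERE-luc; charcoal-stripped FBS, phenol red-free, 5 d; 24hr plating; +10.0nM ICI-182,780 (final); cpds 15 conc, 22hr, 37C/5% CO2; ONE-Glo luminescence.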

| Structure (SMILES) | Potency [1] | Potency [2] | Potency [3] | outcome [4] | Potency [5] | Potency [6] | outcome [7] | Potency [8] | Potency [9] | Potency [10] | Potency [11] | Potency [12] | Potency [13] | Potency [14] | Potency [15] | Potency [16] | Potency [17] |
| --- | --- | --- | --- | --- | --- | --- | --- | --- | --- | --- | --- | --- | --- | --- | --- | --- | --- |
| [O]=[Zr] | inactive | inactive | inactive | inactive | inactive | inactive | inactive | inactive | inactive | inactive | inactive | inactive | inactive | inactive | inactive |  |  |
| COc1cc(C=C2CCC/C(=C\c3ccc(O)c(OC)c3)C2=O)ccc1O | 26.6 µM (active) | 33.5 µM (active) |  | inactive |  |  |  | 6.68 µM (active) |  |  | inactive | inactive | inactive | inactive |  | inactive |  |
| CCCCCCCCCCCCCc1ccccc1 | inactive | inactive | inactive | inactive | inactive | inactive | inactive | inactive | inactive | inactive | inactive | inactive |  |  | inactive | inactive |  |
| CCN(CC)c1ccc(N)cc1 | 19.9 µM (active) |  | 49.9 µM (active) | inactive |  | 28.1 µM (active) |  |  | 44.5 µM (active) | 44.5 µM (active) |  |  | inactive | inactive | 15.8 µM (active) |  |  |
| C=CC(C)C#N (centres undefined) | inactive | inactive | inactive |  |  | inactive | inactive |  | inactive |  | inactive | inactive |  |  | inactive |  |  |
| CC(=O)OC(OC(C)=O)c1ccc([N+](=O)[O-])o1 | 62.2 µM (active) | 62.2 µM (active) |  | inactive |  | 49.4 µM (active) |  |  |  |  |  |  |  |  |  |  |  |
| CN(C)CCCN1c2ccccc2CCc2ccccc21 | 61.1 µM (active) | 30.6 µM (active) and 23.7 µM (active) | 27.3 µM (active) and 23.7 µM (active) |  |  | inactive |  |  |  | 21.7 µM (active) and inactive |  |  | inactive | inactive | 30.6 µM (active) and 23.7 µM (active) | inactive |  |
| C1CC(COCC2CO2)CCC1COCC1CO1 (centres undefined) | inactive |  | inactive | inactive | inactive | inactive |  |  | inactive | inactive | inactive |  | inactive | inactive | inactive |  | inactive |
| Cc1cc2c(C(C)C)c(O)c(O)c(C=O)c2c(O)c1-c1c(C)cc2c(C(C)C)c(O)c(O)c(C=O)c2c1O |  | 13.3 µM (active) | 23.7 µM (active) | inactive | inactive |  |  | 13.3 µM (active) |  |  |  | inactive | inactive | inactive | 18.8 µM (active) |  |  |
| CCCCCCOc1cc(C)c(O)c(C)c1C |  | 55.1 µM (active) | 61.9 µM (active) | inactive | 55.1 µM (active) |  |  |  |  |  |  | inactive | inactive | inactive | 61.9 µM (active) | inactive |  |
| C[C@@]12C(=O)OC(=O)[C@]1(C)C1CCC2O1 | 5.96 µM (active) |  |  |  |  | inactive | inactive | 4.73 µM (active) |  |  |  | inactive | inactive | inactive | 0.266 µM (active) |  | inactive |
| Nc1ccc2cc3ccc(N)cc3nc2c1 |  | 2.37 µM (active) | inactive |  |  |  | inactive |  |  |  |  |  | 33.8 µM (active) | 15.5 µM (active) and 13.5 µM (active) |  | inactive |  |
